Results reported in PubChem BioAssay AID1159580 (chemical genetic matrix, 2015).
Hit rate of the full screen: of about 5,500 compounds, about 2,000 (36%) were called active. Another 18% or so got no clear call; they are omitted. Cut-off read from the data, not from the text of the source: active = normalized growth mostly below about 0.91 (no sharp cut-off); inconclusive = no clear call, values can overlap the other calls; inactive = mostly above about 0.92. The list shows a part of the results.

Experiment: chemical genetic growth profiling, strain panel (AID 1159580);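 note: tested at 20 µM; growth read once vehicle control cultures reached saturation at 30 °C; 1 = growth at the plate median or of vehicle wells; lower values mean less growth of the strain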
Settings: growth OD
[1] = S. cerevisiae deletion strains, locus YDR150W, strain NUM1, hits give low values
[2] = S. cerevisiae deletion strains, locus YGR078C, strain PAC10, hits give low values
[3] = S. cerevisiae deletion strains, locus YNL153C, strain GIM3, hits give low values
[4] = S. cerevisiae deletion strains, locus YPL055C, strain LGE1, hits give low values
[5] = S. cerevisiae deletion strains, locus YAL013W, strain DEP1, hits give low values
[6] = S. cerevisiae deletion strains, locus YBR229C, strain ROT2, hits give low values
[7] = S. cerevisiae deletion strains, locus YDL101C, strain DUN1, hits give low values
[8] = S. cerevisiae deletion strains, locus YEL061C, strain CIN8, hits give low values
[9] = S. cerevisiae deletion strains, locus YGR229C, strain SMI1, hits give low values
[10] = S. cerevisiae deletion strains, locus YHR030C, strain SLT2, hits give low values
[11] = S. cerevisiae deletion strains, locus YHR087W, strain rtc3, hits give low values
[12] = S. cerevisiae deletion strains, locus YJL187C, strain SWE1, hits give low values
[13] = S. cerevisiae deletion strains, locus YJR043C, strain POL32, hits give low values
[14] = S. cerevisiae deletion strains, locus YJR075W, strain HOC1, hits give low values
[15] = S. cerevisiae deletion strains, locus YKL190W, strain CNB1, hits give low values
[16] = S. cerevisiae deletion strains, locus YLR039C, strain RIC1, hits give low values
[17] = S. cerevisiae deletion strains, locus YLR058C, strain SHM2 (second series), hits give low values
[18] = S. cerevisiae deletion strains, locus YLR085C, strain ARP6, hits give low values
[19] = S. cerevisiae deletion strains, locus YLR262C, strain YPT6, hits give low values
[20] = S. cerevisiae deletion strains, locus YML094W, strain GIM5, hits give low values
[21] = S. cerevisiae deletion strains, locus YMR219W, strain ESC1, hits give low values
[22] = S. cerevisiae deletion strains, locus YMR263W, strain SAP30, hits give low values
[23] = S. cerevisiae deletion strains, locus YNL298W, strain CLA4 (second series), hits give low values
[24] = S. cerevisiae deletion strains, locus YNL322C, strain KRE1, hits give low values
[25] = S. cerevisiae deletion strains, locus YNR030W, strain Alg12, hits give low values
[26] = S. cerevisiae deletion strains, locus YPL241C, strain CIN2, hits give low values
[27] = S. cerevisiae deletion strains, locus YPR135W, strain CTF4, hits give low values

Measured: normalized growth

CC(C)C[C@H](NC(=O)[C@@H](O)[C@H](N)Cc1ccccc1)C(=O)O
inactive: S. cerevisiae deletion strains, locus YAL040C, strain CLN3, hits give low values 1.05 | S. cerevisiae deletion strains, locus YCL061C, strain MRC1 (second series), hits give low values 1.01 | [1] 1.03 | S. cerevisiae deletion strains, locus YDR363W, strain ESC2, hits give low values 0.994 | S. cerevisiae deletion strains, locus YER002W, strain NOP16, hits give low values 1.02 | [2] 0.998 | [3] 1.03 | S. cerevisiae deletion strains, locus YNL175C, strain NOP13, hits give low values 0.997 | S. cerevisiae deletion strains, locus YNL197C, strain WHI3, hits give low values 0.996 | S. cerevisiae deletion strains, locus YNL224C, strain SQS1, hits give low values 1.01 | S. cerevisiae deletion strains, locus YOR083W, strain WHI5 (second series), hits give low values 0.989 | [4] 1.02

CCO/C=C1\SC(=S)N(CCc2ccccc2)C1=O
inactive: [5] 0.969 | [7] 0.973 | [1] 0.986 | [13] 0.961 | [20] 0.882 | [22] 0.962 | [3] 0.936 | [25] 0.929 | [4] 0.975 | [26] 0.969
active: [6] 0.898 | S. cerevisiae deletion strains, locus YCL061C, strain MRC1, hits give low values 0.882 | [8] 0.66 | [2] 0.919 | [9] 0.893 | [10] 0.149 | [11] 0.847 | [12] 0.897 | [14] 0.843 | [15] 0.736 | [16] 0.166 | [17] 0.898 | [18] 0.181 | [19] 0.193 | [21] 0.906 | [23] 0.561 | [24] 0.926 | [27] 0.305

COc1ccc(OC)c(S(=O)(=O)Nc2ccc(C#N)cc2)c1
inactive: [5] 0.978 | [6] 1.01 | [7] 1 | [1] 0.998 | [8] 1.02 | [2] 1.02 | [9] 1 | [10] 1.01 | [11] 1.01 | [12] 1 | [13] 0.989 | [14] 1.01 | [15] 0.996 | [16] 0.993 | [17] 1 | [18] 1.04 | [19] 0.953 | [20] 1.03 | [21] 1 | [22] 0.997 | S. cerevisiae deletion strains, locus YMR307W, strain GAS1, hits give low values 1.05 | [3] 0.998 | [23] 1 | [24] 0.993 | [25] 1.02 | [4] 1.02 | [26] 1.02 | [27] 0.951

Cc1ccc(OS(=O)(=O)c2ccc(C#N)cc2)c(Br)c1
active: [10] 0.62 | [16] 0.712 | [19] 0.796 | [27] 0.628 | S. cerevisiae strains, strain wild type, hits give low values 0.907
inactive: [5] 0.954 | [6] 1 | [7] 0.954 | [1] 0.973 | [8] 0.934 | [2] 0.976 | [12] 1.02 | [13] 0.979 | [14] 0.953 | [17] 0.997 | [18] 0.784 | [20] 0.957 | [21] 0.985 | [22] 0.966 | S. cerevisiae deletion strains, locus YNL128W, strain TEP1, hits give low values 0.969 | [3] 0.96 | [23] 0.881 | [24] 0.981 | [25] 0.918 | S. cerevisiae deletion strains, locus YOL006C, strain TOP1, hits give low values 0.765 | [4] 0.936 | [26] 0.927
